# Bioassay records: PubChem, National Center for Advancing Translational Sciences (NCATS)
# A selection: hits, their analogues and other compounds. The true share with any hit is near 11%.
# G9a inh: qHTS Assay for Inhibitors of Histone Lysine Methyltransferase G9a; AID 504332, 2011; Potency, µM (doses to about 102 µM), for inactives: at the highest dose activity, negative = inhibition, hits mostly inhibitors; G9a H3K9 monomethylation, AlphaScreen, 2 h; Histone-lysine N-methyltransferase EHMT2 (Homo sapiens), Q96KQ7; hit rate 8.8% among 350,000; also: % is scaled to controls: 0 for no effect and ±100 for the full control effect; nearly all actives have a fitted effect of over 75% in size
#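 G9a (20 nM) preincubated 15 min RT with compounds, then 500 nM biotinylated H3K9 peptide and 20 uM SAM added; 2 h RT reaction. Monomethyl-H3K9 product detected by AlphaScreen with anti-H3K9me1 antibody, streptavidin donor and anti-rabbit IgG acceptor beads.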
# PLK1 PBD block: qHTS for Inhibitors of PLK1-PDB (polo-like kinase 1 - polo-box domain): Primary Screen; Potency, µM, without a hit: max response, negative = inhibition, hits mostly inhibitors; Serine/threonine-protein kinase PLK1 (Homo sapiens), P53350; Plk1 PBD binding of FITC phosphopeptide, fluorescence polarization; hit rate 2.8% among 360,000; also: series mostly up to about 57 µM; % is scaled to controls: 0 for no effect and ±100 for the full control effect; nearly all actives have a fitted effect of over 65% in size
# VDR inh: Inhibitors of the vitamin D receptor (VDR): qHTS | Vitamin D3 receptor (Homo sapiens), P11473 | VDR-SRC2-3 peptide fluorescence polarization, 2 h | Potency, µM, inactives show max response, negative = inhibition, most hits filed as inhibitors | hit rate 0.93% among 400,000 | AID 504847, 2011; also: % is scaled to controls: 0 for no effect and ±100 for the full control effect
#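 Measured by FP: displacement of SRC2-3 coactivator peptide from VDR by library compounds, following a two-hour ambient incubation.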
# JMJD2A Tudor: qHTS Assay for Inhibitors of JMJD2A-Tudor Domain; hit rate 4.4% among 390,000; AlphaScreen JMJD2A-Tudor / H3K4me3 peptide binding; AID 504339, 2011; Potency, µM (titrated, usually from 114 µM), for inactives: at the highest dose activity change, negative = inhibition, usual class: inhibitors; also: % is scaled to controls: 0 for no effect and ±100 for the full control effect; nearly all actives have a fitted effect of over 50% in size
# Target sequence (O75164 whole entry, looked up, the tested form may be a part): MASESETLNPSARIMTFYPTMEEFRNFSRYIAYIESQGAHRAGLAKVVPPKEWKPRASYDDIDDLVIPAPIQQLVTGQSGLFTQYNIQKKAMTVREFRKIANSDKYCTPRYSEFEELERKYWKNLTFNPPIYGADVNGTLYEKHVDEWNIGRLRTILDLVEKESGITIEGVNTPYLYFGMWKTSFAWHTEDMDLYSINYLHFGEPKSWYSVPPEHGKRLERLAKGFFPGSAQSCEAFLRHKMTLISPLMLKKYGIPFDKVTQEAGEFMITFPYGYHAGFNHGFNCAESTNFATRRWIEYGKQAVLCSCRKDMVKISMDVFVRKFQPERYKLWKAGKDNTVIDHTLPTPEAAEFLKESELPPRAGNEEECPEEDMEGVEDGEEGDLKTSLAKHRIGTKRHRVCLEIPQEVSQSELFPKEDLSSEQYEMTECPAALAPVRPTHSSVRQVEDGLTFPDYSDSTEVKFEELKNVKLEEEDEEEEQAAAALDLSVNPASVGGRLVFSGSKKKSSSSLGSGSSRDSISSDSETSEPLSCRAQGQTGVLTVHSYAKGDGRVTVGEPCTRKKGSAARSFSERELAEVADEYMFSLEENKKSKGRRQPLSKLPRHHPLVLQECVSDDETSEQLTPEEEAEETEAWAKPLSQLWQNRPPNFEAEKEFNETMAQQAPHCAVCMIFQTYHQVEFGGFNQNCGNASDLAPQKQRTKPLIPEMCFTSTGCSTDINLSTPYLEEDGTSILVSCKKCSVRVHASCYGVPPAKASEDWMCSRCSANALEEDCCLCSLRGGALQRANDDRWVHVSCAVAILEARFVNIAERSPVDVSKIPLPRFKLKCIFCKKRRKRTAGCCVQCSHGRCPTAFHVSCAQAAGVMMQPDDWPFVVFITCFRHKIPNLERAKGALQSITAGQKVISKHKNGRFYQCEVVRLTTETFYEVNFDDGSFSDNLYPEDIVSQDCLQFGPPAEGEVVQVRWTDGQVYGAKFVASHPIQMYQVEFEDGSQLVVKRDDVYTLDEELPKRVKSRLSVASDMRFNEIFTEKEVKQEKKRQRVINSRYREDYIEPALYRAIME
# BAZ2B block: qHTS Assay for Inhibitors of BAZ2B | AlphaScreen BAZ2B-H3K14Ac peptide displacement | AID 504333, 2011 | hit rate 4.4% among 360,000 | Potency, µM (titrated, usually from 114 µM), inactives show top-dose activity change, negative = inhibition, actives largely listed as inhibitors; also: % is scaled to controls: 0 for no effect and ±100 for the full control effect; nearly all actives have a fitted effect of over 60% in size
#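 Complex of BAZ2B and biotin-H3K14Ac (50 nM apiece) forms over 30 min at RT, then faces library compounds up to 110 uM for another 30 min; AlphaScreen beads added, 20 min dark incubation, luminescence read.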
# HP1b chromo inh: HTS for Inhibitors of HP1-beta Chromodomain Interactions with Methylated Histone Tails; Chromobox protein homolog 1 (Homo sapiens), P83916; AlphaScreen HP1-beta / biotin-H3K9me3 peptide binding; Potency, µM (highest dose often 114 µM), without a hit: at the highest dose activity change, negative = inhibition, usual class: inhibitors; hit rate 0.56% among 390,000; AID 540317, 2011; also: nearly all actives have a fitted effect of over 70% in size
#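 AlphaScreen: HP1-beta (50 nM) preformed 30 min with biotin-H3(1-18)K9me3 peptide (50 nM) in PBS pH 7.4, 0.01% Tween-20. Compound added for 30 min at RT, then streptavidin donor/nickel chelate acceptor beads (10 ug/mL) for 30 min.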
# * hit, by the source's call; ? = inconclusive; . = not tested or not shown; ! = not active in a repeat; [ ] = another dose, or the depositor's remark. Calls follow the shape of the dose curve; as a rule, active = well fitted curve in the direction sought with a large enough effect; inconclusive = small, poorly fitted or top-dose-only effect, or another doubt; inactive = no such curve, though single readings can be large; an effect the other way counts as inactive or inconclusive. Potency is read from the fitted curve at half-maximal effect.
SMILES,G9a inh,PLK1 PBD block,VDR inh,JMJD2A Tudor,BAZ2B block,HP1b chromo inh
CC(C)c1nnc(NC(=O)CCC(=O)N2CCC(Cc3ccccc3)CC2)s1,18%,-16%,-14%,-13%,-27%,64%
NCc1oc(-c2ccccc2)cc1C(=O)O,50µM*,-12%,10%,-20%,-2%,7%
NS(=O)(=O)c1ccc(NC(=O)NC2CCCCC2)cc1,1%,1%,-1%,-8%,5%,40%
CC(C)c1nnc(N2C(=O)c3oc4ccccc4c(=O)c3C2c2cccc(O)c2)s1 (stereo unspecified),-32%[59 µM],.,-14%,-1%,0%,41%
NC(=S)NN=C(Cc1ccccc1)Cc1ccccc1,10%[12.7 µM],-11%,?,-30%,?,-11%
COc1cccc(NC(=O)c2cn(C)c(=O)c3cc(OC)c(OC)cc23)c1,75%[59 µM],3µM*,-24%,?,-5%,-15%
Clc1ccc(C(Cn2ccnc2)OCc2c(Cl)cccc2Cl)c(Cl)c1 (stereo unspecified),7.9µM*,-4%,-13%,?,32µM*,-25%
Cc1ccc(-c2ccc(/C=C3/NC(=O)NC3=O)o2)cc1[N+](=O)[O-],?,-6%,8%,-32%,-30%,15%
CS(=O)(=O)c1cccc(C(=O)Nc2nnc(C3=COCCO3)o2)c1,-10%[0.501 µM],?,?,3.2µM*,18µM*,75%
C/C(=N\Nc1ncnc2sc(C)c(C)c12)c1ccccn1,25µM*,-17%,-5%,32µM*,7.1µM*,9%[57 µM]
N#CC1=C2SCN(Cc3ccco3)CN2C(=O)CC1c1cccc2ccccc12 (stereo unspecified),0.89µM*,24µM*,?,56µM*,?,?
COc1cccc2c1Oc1ncccc1N(C(=O)CCC(=O)NCc1ccc(C)cc1)C2,5.6µM*!,-2%,3%,9%,-6%,21%
Cc1c(N=Cc2cc3c(cc2[N+](=O)[O-])OCO3)cccc1[N+](=O)[O-],.,?,89µM*,?,.,-9%
CN(C)C1(CNC(=O)COc2cccc(Cl)c2)CCCCC1,2%[59 µM],.,-6%,-26%,-13%,28%
N#Cc1nc(Nc2cccc(Br)c2)nc(NC2CCCC2)n1,.,.,.,-16%,.,.
Cc1csc(NC(=O)C2CC(=O)N(c3ccc(C)c(C)c3)C2)n1 (stereo unspecified),?,-13%,19%,-14%,2%,26%
O=c1cc(NS(=O)(=O)c2ccccc2)nc(SCc2ccc(Cl)cc2)[nH]1,-34%[59 µM],-7%,11%,-21%,79µM*,35%
CCOc1cccc(C2C=C(c3ccc4c(c3)OCO4)NC(c3ccc(Cl)cc3)N2)c1O (stereo unspecified),.,.,-28%,-9%[57.1 µM],.,-9%[57 µM]
O=C(/C=C/c1ccco1)NC(=S)Nc1ccccc1N1CCOCC1,?,-8%,0%,?,?,-24%
Cc1ccc(Nc2c(-c3ccc(C)o3)nc3ccccn23)cc1,.,.,1%,?,.,-14%
FC(F)(F)c1ccccc1-n1c(-c2ccco2)n[nH]c1=S,16µM*,-10%,-19%,-30%,-2%,49%
CC1c2ccccc2SC(CCCN(C)C)c2ccccc21 (stereo unspecified),56µM*,4%,-4%,-10%,1%,9%
O=C1CCCC2=C1C(c1cccc(O)c1)C1=C(N2)c2ccccc2C1=O (stereo unspecified),32µM*,-4%,2%,-11%,-26%,4%
O=[N+]([O-])c1ccc2nc(-c3ccncc3)[nH]c2c1,?,-1%,4%,-6%,-1%,51%
Cc1cc(C)n(-c2ccc(NC(=O)C3CCCCN3C(=O)c3occc3C)cc2)n1 (stereo unspecified),39%,-2%,-18%,2%,-5%,23%
SMILES,G9a inh,PLK1 PBD block,VDR inh,JMJD2A Tudor,BAZ2B block,HP1b chromo inh
CCOc1ccccc1N1CCN(C(=O)c2cn(CC3CCCCC3)nn2)CC1,1%,6%,-8%,-15%,-34%,22%
Cc1cccnc1NC(=O)Cn1nc(-c2ccccc2)oc1=S,50µM*,24µM*,?,79µM*,21%,6%
O=C(Nc1ccccc1Cl)c1ccccc1Oc1ccc(C(F)(F)F)cc1[N+](=O)[O-],25%[0.501 µM],-8%,-13%,50µM*,?,?
O=C(COC(=O)COc1ccc(Nc2ccccc2)cc1)NCc1ccco1,50µM*,-7%,-3%,56µM*,50µM*,?
CCCCN(C(=O)CSCC(=O)Nc1cccc(C)c1)c1c(N)n(CCCC)c(=O)[nH]c1=O,20µM*,-2%,-7%,-8%,17%,21%
COc1cc(/C=N/Nc2ccccc2)ccc1O,14µM*,-13%,6%,-35%,-27%,-1%
CN1CCN(NC(=O)c2cn(-c3ccccc3)nc2-c2ccc(OC(F)F)cc2)CC1,79µM*,-5%,-7%,-22%,-29%,25%
COc1ccc2cc(CCNC(=O)c3ccc(Br)o3)c(=O)[nH]c2c1,50µM*,3%,-2%,-27%,6%,13%
COc1ccc(S(=O)(=O)c2cc3cc(C(C)(C)C)cc(O)c3oc2=O)cc1,16µM*,.,-17%,?,25µM*,-17%
CN1CCn2cnc(C(=O)N[C@@H](Cc3ccccc3)C(=O)OC(C)(C)C)c2C1=O,.,-5%,.,.,.,.
Cc1ccc(C)c(N2CCN(C(=O)c3ccc4c(c3)c(C)c(C)n4C)CC2)c1,32µM*,-3%,4%,45µM*,35µM*,?
COc1cc(C(=O)NC2=C(C#N)CCC2)cc(OC)c1OC,50µM*,-7%,-6%,-13%,-31%,7%
COc1ccc(N2CCN(C(=O)c3cc(=O)c4ccc(C)cc4o3)CC2)cc1,21%[0.501 µM],-15%,-19%,-34%,?,2%
O=c1c2cc(C(F)(F)F)ccc2sn1-c1ccccc1,.,2.7µM*,.,.,.,.
CCCc1sc(N2CCCC(C(N)=O)C2)nc1-c1ccccc1 (stereo unspecified),-94%,24µM*,79µM*,28µM*,?,?
